TDP1 cell noCPT – qHTS for Inhibitors of human tyrosyl-DNA phosphodiesterase 1 (TDP1): qHTS in cells in absence of CPT; DT40 Tdp1-/- hTDP1 cells, no CPT, ATP luminescence, 48 h; Potency, µM (series often up to 46.2 µM), for the others: top-dose activity change, negative = growth inhibition, hits mostly inhibitors; 15% of 420,000 active; AID 686978, 2013; further: nearly all actives have a fitted effect of over 55% in size
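Growth kinetics read by CellTiter-Glo luminescence after ≥48 hr at 37 °C. Cells: DT40 Tdp1-/- stably carrying human TDP1, 400 per well, compound exposure in the absence of CPT (DMSO vehicle).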
HT1080 IDH1KD tx – qHTS for induction of synthetic lethality in tumor cells producing 2HG: qHTS for the HT-1080-IDH1KD cell line. AID 686971, 2013. 2% of 360,000 active. HT-1080 IDH1 knockdown viability, ATP luminescence, 48 h. Potency, µM (doses to about 46.1 µM), inactives show at the top dose activity, negative = toxicity, most hits filed as cytotoxic;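 further: 0% = DMSO wells and -100% = cell-free medium wells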
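Viability of IDH1-knockdown HT-1080 fibrosarcoma cells was assessed by CellTiter-Glo after 48 h at 37 °C with titrated compound; concentration-effect curves were classified by fit quality and response size.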
DT40 TDP1 CPT – qHTS for Inhibitors of human tyrosyl-DNA phosphodiesterase 1 (TDP1): qHTS in cells in presence of CPT | chicken DT40 Tdp1-/-;hTDP1 cells + 20 nM CPT, ATP luminescence, 48 h | Potency, µM (titrated, usually from 46.2 µM), for inactives: top-dose activity change, negative = growth inhibition, most hits filed as inhibitors | 12% of 420,000 active | AID 686979, 2013; further: nearly all actives have a fitted effect of over 55% in size
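Cell growth measured by CellTiter-Glo luminescence after a minimum 48 h, 37 C compound exposure with 20 nM CPT in Tdp1-knockout DT40 cells stably expressing hTDP1, seeded 400/well; qHTS titration format.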
HT1080NT lethal – qHTS for induction of synthetic lethality in tumor cells producing 2HG: qHTS for the HT-1080-NT fibrosarcoma cell line | HT-1080-NT fibrosarcoma viability, CellTiter-Glo ATP luminescence, 48 h | Potency, µM (highest dose often 46.1 µM), inactives show top-dose activity, negative = less viability, actives largely listed as cytotoxic | 1.6% of 360,000 active;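 further: NT is the 2HG producing partner of a matched IDH1 knockdown line; 0% = DMSO-treated cells and -100% = media-only wells without cells; nearly all actives have a fitted effect of over 55% in size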
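Read-out is CellTiter-Glo luminescence after 10 minutes at room temperature, following 48 hours' compound treatment of HT-1080-NT cells (750 cells/well, RPMI, 5% FBS, 37 degrees C).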
KB-3-1 tox – qHTS assay for MDR1-selective chemotherapeutics: Primary screen using the parental adenocarcinoma cell KB-3-1 | KB-3-1 viability, CellTiter-Glo ATP luminescence, 72 h | Potency, µM (top dose mostly 46.1 µM), usual class: cytotoxic | 1.4% of 400,000 active | AID 1347075, 2019; further: nearly all actives have a fitted effect of over 60% in size
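72 h, 37 °C compound treatment of KB-3-1 parental cells; CellTiter-Glo added, 10 min, luminescence read. Data corrected against DMSO-only plates and normalized before curve fitting.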
KB-V1 cytotox – qHTS assay for MDR1-selective chemotherapeutics: Primary screen using the drug-selected MDR subline cells KB-V1; KB-V1 MDR cells viability, CellTiter-Glo, 72 h; Potency, µM (highest dose often 46.1 µM), usual class: cytotoxic; 3.4% of 400,000 active; AID 1347076, 2019; further: nearly all actives have a fitted effect of over 60% in size
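Potencies derive from concentration-effect curves fitted to normalized luminescence (CellTiter-Glo) of KB-V1 cells treated for 72 h at 37 degrees C in phenol-red-free DMEM containing 10% FBS.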
* = called active by the depositor; i = inactive; ? = inconclusive; . = no result shown; [ ] = dose if it differs, or a comment. The list is not random: actives were taken first. Their share in the collection is about 19%. The call rests on the fitted dose curve; in most records, active means well fitted curve in the direction sought with a large enough effect; inconclusive means small, poorly fitted or top-dose-only effect, or another doubt; inactive means no such curve, though single readings can be large; an effect the other way counts as inactive or inconclusive. Unless noted, on the % scale 0 is the no-effect control and ±100 the full control effect; potency means the concentration at half of the fitted maximal effect.

SMILES | TDP1 cell noCPT | HT1080 IDH1KD tx | DT40 TDP1 CPT | HT1080NT lethal | KB-3-1 tox | KB-V1 cytotox
CCn1c(=O)c2cc(C(=O)NC3CCCCCC3)sc2c2ccccc21 | 16µM* | . | 16µM* | . | i | i
CN(C)c1nnnn1-c1ccc(OC(F)(F)F)cc1 | -10% | 0% | -1% | 5% | i | i
COc1ccc(-c2nc3cc(C)ccc3cc2CN(C(=O)c2cccs2)C2CC2)cc1OC | 13µM* | . | ? | . | . | .
COc1ccc(F)cc1S(=O)(=O)Nc1cc2c3c(c1)CC(=O)N3CCC2 | ? | -14% | ? | -17% | i | i
COc1ccc(CCNC(=O)c2cc(COc3c(F)cccc3F)on2)c(OC)c1 | ? | 5% | ? | 2% | i | i
COc1ccccc1C(=O)NC(=O)Nc1nc(-c2ccccc2)cc(C(F)(F)F)n1 | ? | 1% | 15µM* | -2% | i | i
CCc1ccc(NC(=O)CSC2=Nc3ccccc3C3=NC(CCC(=O)NCCc4ccccc4)C(=O)N23)cc1 (configuration not stated) | ? | . | 23µM* | . | i | i
O=C(NN=Cc1ccc(N2CCOCC2)s1)c1ccc([N+](=O)[O-])cc1 | 18µM* | 2% | ? | -10%[9.24 µM] | ? | ?
Cc1cccc(CSc2cn(CC(=O)N3CCCCC3)c3ccccc23)c1 | 21µM* | . | ? | . | . | .
COc1ccc(NC(=O)CSc2c3c(nc4ccccc24)CCC3)cc1Cl | -73% | . | 0.58µM* | . | . | .
O=C(c1cc(=O)[nH]c2ccccc12)N(Cc1nnc(-c2ccccc2Cl)o1)C1CC1 | ? | 10% | 13µM* | 6% | i | i
CC(C)CC1Nc2ncnc(N3CCCCC3)c2N(Cc2ccc(Br)cc2)C1=O (configuration not stated) | 16µM* | -29% | ? | -21% | ? | ?
c1cnc(N2CCN(c3cnccn3)CC2)nc1 | 5% | 5% | ? | 3% | i | i
CC(C)C(=O)N1CCN(c2ccc(NC(=O)c3ccc(Br)o3)cc2)CC1 | -27% | 17% | ? | ? | i | i
CSc1nc(N)nc2c1ncn2CC(=O)N1CCN(Cc2c(C)cc(C)cc2C)CC1 | 0.82µM* | ? | 1.8µM* | ? | ? | i
Cn1ncc2c(N3CCOCC3)ncnc21 | -18% | 2%[9.24 µM] | -25% | -27% | i | i
N#Cc1ccc(/C=C2/C=Cc3ccccc32)cc1 | -1% | . | ? | . | i | i
C/C(N)=C(/C#N)C(=O)CSc1nnnn1-c1ccc(C)cc1C | 13µM* | ? | 23µM* | 3%[9.24 µM] | i | ?
CC1=NC(=O)C(N=Nc2ccccc2)N1c1ccccc1 (configuration not stated) | -14% | -3% | -6% | -4% | i | i
O=C(Nc1cccc(C(F)(F)F)c1)Nc1nnc([C@@H]2C[C@H](O)[C@@H](CO)O2)s1 | ? | 26% | 18µM* | 0% | i | i

Bioassay records: PubChem BioAssay, National Center for Advancing Translational Sciences (NCATS)
